Results from PubChem BioAssay (EPA / NIEHS).
Values joined by “and” are separate entries in the source; they are usually repeats but may differ in a detail not shown here. Equal values may be shown once. Where a structure was tested more than once in an assay, its records may differ in their call. Active and inactive are the calls of the source. The calls were made as follows: active = hit-call score of the fitted dose curve at least 0.9, where 1 is the maximum; inactive = score below 0.9.

What was measured:
[1] = read-out: Interleukin-1 alpha (IL1a), IL1A (gene 3552); assay: BSK_KF3CT_IL1a: BioMAP Diversity Plus: KF3CT Assay for Interleukin-1 alpha (IL1a) Biomarker Activity (AID 2283070); settings: primary human keratinocytes with fibroblasts; actives raise or lower the signal
Method in brief: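 Primary human keratinocyte plus foreskin fibroblast co-culture, dosed and measured at 24 h in 96-well plates. IL-1a level quantified by ELISA; bidirectional fit relative to DMSO.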

[2] = read-out: TIMP metallopeptidase inhibitor 2 (TIMP2), TIMP2 (gene 7077); assay: BSK_KF3CT_TIMP2: BioMAP Diversity Plus: KF3CT Assay for TIMP metallopeptidase inhibitor 2 (TIMP2) Biomarker Activity (AID 2283071); settings: primary human keratinocytes with fibroblasts; actives raise or lower the signal
Method in brief: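 Cells: human keratinocytes co-cultured with foreskin fibroblasts. Treat with chemical, 24 h. Measure TIMP-2 by ELISA; fit curves bidirectionally vs DMSO baseline.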

[3] = read-out: Transforming growth factor beta 1 (TGFb1), TGFB1 (gene 7040); assay: BSK_KF3CT_TGFb1: BioMAP Diversity Plus: KF3CT Assay for Transforming growth factor beta 1 (TGFb1) Biomarker Activity (AID 2283072); settings: primary human keratinocytes with fibroblasts; actives raise or lower the signal
Method in brief: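 Primary human skin cells (keratinocytes, foreskin fibroblasts) were co-cultured, exposed to test chemical and sampled at 24 h. TGF-b1 levels were measured by ELISA and fitted bidirectionally relative to DMSO.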

[4] = read-out: C-C motif chemokine 2 (Homo sapiens) (UniProt P13500); assay: BSK_KF3CT_MCP1: BioMAP Diversity Plus: KF3CT Assay for Monocyte Chemoattractant Protein 1 (MCP1/CCL2) Biomarker Activity (AID 2283073); settings: primary human keratinocytes with fibroblasts; actives raise or lower the signal
Method in brief: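 ELISA readout of MCP-1 after 24 h chemical dosing of a human skin primary co-culture of keratinocytes and foreskin fibroblasts. Activity was fitted in both directions against DMSO.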

[5] = read-out: urokinase plasminogen activator (uPA), PLAU (gene 5328); assay: BSK_KF3CT_uPA: BioMAP Diversity Plus: KF3CT Assay for urokinase plasminogen activator (uPA) Biomarker Activity (AID 2283075); settings: primary human keratinocytes with fibroblasts; actives raise or lower the signal
Method in brief: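 Primary human keratinocyte/foreskin fibroblast co-culture exposed to chemical; uPA measured by ELISA at 24 h. Bidirectional fit versus DMSO, with parallel SRB total-protein staining for cytotoxicity.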

[6] = read-out: CD40, CD40 (gene 958); assay: BSK_LPS_CD40: BioMAP Diversity Plus: LPS Assay for CD40 Biomarker Activity (AID 2283076); settings: primary human HUVEC with PBMC; actives raise or lower the signal
Method in brief: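 Cells were dosed, incubated 24 h, then assayed for CD40 by ELISA. Gain or loss of signal was analysed relative to DMSO controls. The culture paired human umbilical vein endothelium with peripheral blood mononuclear cells.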

[7] = read-out: E-selectin (Homo sapiens) (UniProt P16581); assay: BSK_LPS_Eselectin: BioMAP Diversity Plus: LPS Assay for Eselectin Biomarker Activity (AID 2283077); settings: primary human HUVEC with PBMC; actives raise or lower the signal
Method in brief: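 Primary human vascular co-culture (endothelium plus PBMC) was dosed with chemical, then E-selectin quantified by ELISA at 24 h. Endpoint values derive from bidirectional curve fitting relative to DMSO.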

[8] = read-out: Interleukin-8 (IL8), CXCL8 (gene 3576); assay: BSK_LPS_IL8: BioMAP Diversity Plus: LPS Assay for Interleukin-8 (IL8) Biomarker Activity (AID 2283078); settings: primary human HUVEC with PBMC; actives raise or lower the signal
Method in brief: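 Readout is IL-8 by ELISA, taken 24 h after compounds were added to LPS-stimulated endothelial/PBMC co-cultures. Both increases and decreases relative to DMSO control were scored through bidirectional fitting.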

[9] = read-out: Matrix Metallopeptidase 9 (MMP9), MMP9 (gene 4318); assay: BSK_KF3CT_MMP9: BioMAP Diversity Plus: KF3CT Assay for Matrix Metallopeptidase 9 (MMP9) Biomarker Activity (AID 2283074); settings: primary human keratinocytes with fibroblasts; actives raise or lower the signal;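 as to AC50: MMP9 protein level quantified by ELISA in the co-culture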
Method in brief: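 Human keratinocyte and foreskin fibroblast co-culture exposed to chemicals for 24 h; MMP9 biomarker measured by ELISA, bidirectional fitting relative to DMSO; cytotoxicity tracked by SRB total protein staining in parallel cultures.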

[10] = BSK_LPS_SRB: Viability Assessment in the BioMAP Diversity Plus: LPS Assay (AID 2283079); settings: primary human HUVEC with PBMC;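 also: total protein by sulforhodamine B absorbance as a cytotoxicity measure; measured one day after compound addition; fitted in both directions against DMSO so loss or gain of signal counts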
Method in brief: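 Readout is SRB absorbance at 560 nm (0.1% stain, TCA-fixed parallel cultures) as a total-protein cytotoxicity measure. Cells: primary human umbilical vein endothelium plus peripheral blood mononuclear cells, 24 h after chemical exposure; DMSO served as baseline.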

Sequence of E-selectin (Homo sapiens) (P16581 whole entry, looked up): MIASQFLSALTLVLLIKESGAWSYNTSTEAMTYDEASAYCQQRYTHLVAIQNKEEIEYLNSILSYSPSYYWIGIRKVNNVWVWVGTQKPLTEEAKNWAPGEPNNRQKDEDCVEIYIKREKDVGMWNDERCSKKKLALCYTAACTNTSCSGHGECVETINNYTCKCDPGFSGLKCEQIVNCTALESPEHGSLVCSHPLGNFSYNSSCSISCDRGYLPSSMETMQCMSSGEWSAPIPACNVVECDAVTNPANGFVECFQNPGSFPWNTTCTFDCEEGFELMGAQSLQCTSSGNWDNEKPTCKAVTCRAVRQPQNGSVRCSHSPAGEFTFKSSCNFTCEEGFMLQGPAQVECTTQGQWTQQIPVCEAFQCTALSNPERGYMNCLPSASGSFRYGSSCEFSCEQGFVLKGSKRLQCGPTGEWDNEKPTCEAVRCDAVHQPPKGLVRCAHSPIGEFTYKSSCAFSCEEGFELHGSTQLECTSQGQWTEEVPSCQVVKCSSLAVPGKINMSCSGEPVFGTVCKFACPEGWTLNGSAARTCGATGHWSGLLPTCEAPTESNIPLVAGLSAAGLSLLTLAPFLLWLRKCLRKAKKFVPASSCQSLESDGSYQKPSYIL

C1CNCCN1
outcome [1]: inactive
outcome [2]: inactive
outcome [3]: inactive
outcome [4]: inactive
outcome [5]: inactive
outcome [6]: inactive
outcome [7]: inactive

Oc1ccc(/C=C/c2cc(O)cc(O)c2)cc1
AC50 [1]: 3.97 µM (active)
AC50 [2]: 8.83 µM (active)
outcome [3]: inactive
AC50 [4]: 20 µM (active)
outcome [5]: inactive
outcome [6]: inactive
outcome [7]: inactive
outcome [8]: inactive

CC(C)[N+](C)(CCOC(=O)C1c2ccccc2Oc2ccccc21)C(C)C
outcome [1]: inactive
outcome [3]: inactive
outcome [4]: inactive
outcome [9]: inactive
outcome [5]: inactive
outcome [6]: inactive
outcome [7]: inactive
outcome [8]: inactive

C=CC(=O)OCCCCCCCC(C)C
outcome [1]: inactive
outcome [3]: inactive
outcome [4]: inactive
outcome [5]: inactive
outcome [6]: inactive
outcome [7]: inactive

Clc1cc(Cl)c(Cl)c(Cl)c1Cl
outcome [1]: inactive
outcome [3]: inactive
outcome [4]: inactive
outcome [9]: inactive
outcome [5]: inactive
outcome [6]: inactive
outcome [7]: inactive
outcome [8]: inactive

COc1ccc(C(=O)c2ccccc2)c(O)c1
outcome [1]: inactive
outcome [2]: inactive
outcome [3]: inactive
outcome [4]: inactive
outcome [5]: inactive
outcome [6]: inactive
outcome [7]: inactive

CC1(C)CC(O)CC(C)(C)N1[O]
outcome [1]: inactive
outcome [2]: inactive
outcome [3]: inactive
outcome [4]: inactive
outcome [9]: inactive
outcome [5]: inactive
outcome [6]: inactive
outcome [7]: inactive

O=C1CCCCCCCCCCC1
outcome [1]: inactive
outcome [2]: inactive
outcome [3]: inactive
outcome [4]: inactive
outcome [9]: inactive
outcome [5]: inactive
outcome [6]: inactive
outcome [7]: inactive
outcome [8]: inactive
outcome [10]: inactive

CC(Cl)COP(=O)(OCC(C)Cl)OCC(C)Cl (centres undefined)
outcome [1]: inactive
outcome [2]: inactive
outcome [3]: inactive
outcome [4]: inactive
outcome [9]: inactive
outcome [5]: inactive
outcome [6]: inactive
outcome [7]: inactive

CCc1cccc(C)c1N(C(=O)CS(=O)(=O)O)C(C)COC (centres undefined)
outcome [1]: inactive
outcome [3]: inactive
outcome [4]: inactive
outcome [9]: inactive
outcome [5]: inactive
outcome [6]: inactive
outcome [7]: inactive

CCN1CN(CC)CN(CC)C1
outcome [1]: inactive
outcome [2]: inactive
outcome [3]: inactive
outcome [4]: inactive
outcome [5]: inactive
outcome [6]: inactive
outcome [7]: inactive
outcome [10]: inactive

CC=C(C)C(C)=O
outcome [1]: inactive
outcome [3]: inactive
outcome [4]: inactive
outcome [9]: inactive
outcome [5]: inactive
outcome [6]: inactive
outcome [7]: inactive
outcome [8]: inactive

CC(C)c1cccc(C(C)C)c1N
outcome [1]: inactive
outcome [2]: inactive
outcome [3]: inactive
outcome [4]: inactive
outcome [9]: inactive
outcome [5]: inactive
outcome [6]: inactive
outcome [7]: inactive
outcome [8]: inactive

C=C(C)C(=O)OCCCCCCCCCCCC
outcome [1]: inactive
outcome [2]: inactive
outcome [3]: inactive
outcome [4]: inactive
outcome [5]: inactive
outcome [6]: inactive
outcome [7]: inactive
outcome [8]: inactive

CCC1(C)C(=O)N(Cl)C(=O)N1Cl (centres undefined)
outcome [1]: inactive
outcome [2]: inactive
outcome [3]: inactive
outcome [4]: inactive
outcome [5]: inactive
outcome [6]: inactive
outcome [7]: inactive
outcome [10]: inactive

CC(c1cc(C(C)(C)C)cc(C(C)(C)C)c1O)c1cc(C(C)(C)C)cc(C(C)(C)C)c1O
outcome [1]: inactive
outcome [3]: inactive
outcome [4]: inactive
outcome [9]: inactive
outcome [5]: inactive
outcome [6]: inactive
outcome [7]: inactive
outcome [8]: inactive
outcome [10]: inactive

CCCCCC1=CCCC1=O
outcome [1]: inactive
outcome [2]: inactive
outcome [3]: inactive
outcome [4]: inactive
outcome [9]: inactive
outcome [5]: inactive
outcome [6]: inactive
outcome [7]: inactive

O=C(O)C(F)(F)C(F)(F)C(F)(F)C(F)(F)C(=O)O
outcome [1]: inactive
outcome [2]: inactive
outcome [4]: inactive
outcome [5]: inactive
outcome [6]: inactive
outcome [7]: inactive

O=C(Oc1ccccc1)c1ccccc1C(=O)Oc1ccccc1
outcome [1]: inactive
outcome [2]: inactive
outcome [3]: inactive
outcome [4]: inactive
outcome [5]: inactive
outcome [6]: inactive
outcome [7]: inactive

COc1ccc(C(=O)/C(Br)=C\C(=O)O)cc1
AC50 [1]: 20 µM (active) and 24.8 µM (active)
AC50 [3]: 20 µM (active) and 6.52 µM (active)
AC50 [4]: 33 µM (active) and 35 µM (active)
AC50 [9]: 25.6 µM (active) and 23.3 µM (active)
AC50 [5]: 31.7 µM (active)
outcome [5]: inactive
AC50 [6]: 10.2 µM (active) and 16 µM (active)
AC50 [7]: 25.3 µM (active) and 30.3 µM (active)

CCNc1nc(NC(C)(C)C)nc(OC)n1
outcome [1]: inactive
outcome [3]: inactive
outcome [4]: inactive
outcome [9]: inactive
outcome [5]: inactive
outcome [6]: inactive
outcome [7]: inactive
outcome [10]: inactive

CCOC(=O)/C=C\C(=O)OCC
outcome [1]: inactive
outcome [2]: inactive
outcome [3]: inactive
AC50 [4]: 3.97 µM (active)
outcome [5]: inactive
outcome [6]: inactive
outcome [7]: inactive
outcome [10]: inactive

CCOC(=O)C1=NN(c2ccc(Cl)cc2Cl)C(C)(C(=O)OCC)C1 (centres undefined)
outcome [1]: inactive
outcome [2]: inactive
outcome [3]: inactive
outcome [4]: inactive
outcome [9]: inactive
outcome [5]: inactive
outcome [6]: inactive
outcome [7]: inactive
outcome [10]: inactive

C=CC(=O)NC(C)(C)C
outcome [1]: inactive
outcome [2]: inactive
outcome [3]: inactive
outcome [4]: inactive
outcome [5]: inactive
outcome [6]: inactive
outcome [7]: inactive
outcome [8]: inactive
